Where “and” joins values, the source holds several entries; their conditions need not be identical. Equal values may be shown once. Records with an inconclusive call do not appear. Values without a mark were called inactive. Calls of active or inactive are those of the source. Calls come from the whole dose curve; as a rule, active = well fitted inhibition curve with a large enough effect; inconclusive = small, poorly fitted or top-dose-only effect; inactive = no such curve, though single readings can be large or run the other way.
Target: Cruzipain (Trypanosoma cruzi) (UniProt P25779)
Sequence (P25779 123-467 limits assumed): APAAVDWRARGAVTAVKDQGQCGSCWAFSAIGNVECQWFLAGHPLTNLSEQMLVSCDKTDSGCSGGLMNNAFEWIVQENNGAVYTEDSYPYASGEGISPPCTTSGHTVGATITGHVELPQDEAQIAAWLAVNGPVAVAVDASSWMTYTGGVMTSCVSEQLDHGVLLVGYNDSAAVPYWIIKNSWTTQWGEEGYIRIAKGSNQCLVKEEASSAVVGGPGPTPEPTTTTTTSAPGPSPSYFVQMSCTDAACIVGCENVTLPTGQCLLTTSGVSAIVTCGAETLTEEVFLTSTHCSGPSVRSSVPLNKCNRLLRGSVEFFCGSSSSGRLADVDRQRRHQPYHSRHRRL
Experiment: Confirmation qHTS Assay for Inhibitors of Cruzain; note: nearly all actives have a fitted effect of over 40% in size;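 for activity change, negative = inhibition: plate controls were uninhibited enzyme control for no effect and buffer wells lacking enzyme for full effect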
Conditions: purified cruzain, Z-FR-AMC fluorescence, 0.01% Triton
Outline: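 Reaction progress from the 60 s rise in AMC fluorescence (ex 360, em 450 nm) after adding 2 uM Z-FR-AMC. Before this, 1.5 nM cruzain sat 15 min at room temperature with compound in pH 5.5 acetate buffer with 5 mM DTT and 0.01% Triton X-100.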
Potency is the fitted concentration of half-maximal effect.

**Q.** `CC(=O)Nc1ccc(/C=C/C(=O)c2ccc(-n3nncc3-c3ccccc3)cc2)cc1` was tested. Which activity change, negative = inhibition did it give?
**A.** Its activity change, negative = inhibition is 31.4%.

**Q.** `COc1cccc(OC)c1-c1nn2c(-c3n[nH]c4c3CCC4)nnc2s1` was tested. Which activity change, negative = inhibition did it give?
**A.** Its activity change, negative = inhibition is -13% and -10.1%.

**Q.** With `CCc1ccc(OCCCn2c(CCCNC(=O)C3CCCCC3)nc3ccccc32)cc1` as the molecule, how does the activity change, negative = inhibition read?
**A.** The activity change, negative = inhibition was -18.8%.

**Q.** `N=c1c(C(=O)NCc2ccc(F)cc2)cc2c(=O)n3ccccc3nc2n1CC1CCCO1` (stereo not drawn) was tested. Which activity change, negative = inhibition did it give?
**A.** Its activity change, negative = inhibition is -76.7%.

**Q.** With `COc1cccc(-c2nn3c(-c4cc(C)[nH]n4)nnc3s2)c1` as the molecule, how does the activity change, negative = inhibition read?
**A.** The activity change, negative = inhibition was -5.64%.

**Q.** Which Potency does the source give for `Cc1cccc(OCCn2c(CCNC(=O)C3CCCCC3)nc3ccccc32)c1` here?
**A.** Its Potency is 891 nM (active).

**Q.** Which activity change, negative = inhibition does the source give for `CC(C)(C)OC(=O)Cc1nnc(-c2nc3ccccc3[nH]2)o1` here?
**A.** The activity change, negative = inhibition was -0.371%.

**Q.** `CC(C)(C)OC(=O)Cc1nnc(C(C(=O)OCc2ccccc2)c2ccccc2)o1` (stereo not drawn) was tested. Which activity change, negative = inhibition did it give?
**A.** Its activity change, negative = inhibition is -12.3%.

**Q.** `NNC(=O)Cn1c(SCc2ccccc2)nc2ccccc21` was tested. Which activity change, negative = inhibition did it give?
**A.** Its activity change, negative = inhibition is 3.64%.

**Q.** `O=C(NCCc1nc2ccccc2n1CCCOc1ccc2ccccc2c1)C1CCCCC1` was tested. Which Potency did it give?
**A.** Its Potency is 1120 nM (active).

**Q.** For `CC(C)(C)c1ccc(C(=O)NCC(=O)OC(C(=O)Nc2cc(C(F)(F)F)ccc2Cl)c2ccccc2)cc1` (stereo not drawn), which activity change, negative = inhibition is on record?
**A.** Its activity change, negative = inhibition is -14%.

**Q.** How did the activity change, negative = inhibition turn out when `N#CN1CCC(NC(=O)c2ccc(F)cc2)CC1` was run?
**A.** The activity change, negative = inhibition was 0.471%.

**Q.** Which activity change, negative = inhibition does the source give for `FC(F)Sc1ccc(N=C2NN=C(c3ccc4c(c3)OCCO4)CS2)cc1` here?
**A.** The activity change, negative = inhibition was -6.33%.

Source: PubChem BioAssay AID2158 (National Center for Advancing Translational Sciences (NCATS), 2009)
